Pf apPOL inh – Pf-apPOL DNA polymerase inhibition; Recombinant Pf-apPOL, molecular beacon fluorescence, 1.5 h; inhibition, % at 10 µM; 210,000 compounds, 0.25% hits
mHTT-CaM PPI inh – inhibitors of human mutant huntingtin-calmodulin interaction. P42858. 190,000 compounds, 3.6% hits. AlphaScreen His-mHTT/GST-CaM binding, luminescence. inhibition, % at 15 µM. AID 1671202;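 further: 0% = both proteins with DMSO and 100% = one protein alone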
* marks the source's active call; other numbers are inactive results; . = not tested or not shown; + = active, no number. Many of the other results were omitted from the sample, so hits are more common in it than they were. No stated cut-off is given here; in the data, active means inhibition above about 50%; inactive means the rest.

SMILES	Pf apPOL inh	mHTT-CaM PPI inh
COc1ccc(C2C=C(c3cccc(Br)c3)Nc3ncnn32)cc1 (centres undefined)	-10	59*
O=C1/C(=C/c2cc([N+](=O)[O-])ccc2O)Sc2ccccc21	-8	73*
O=C(O)c1cc(Cl)c(Cl)cc1C(=O)Nc1cccnc1	55*	-5
COC(=O)C(C#N)=Cc1cc([N+](=O)[O-])ccc1N1CCOCC1	12	.
COc1ccc(-c2coc3c4c(ccc3c2=O)OCN(CC2CCCO2)C4)cc1OC (centres undefined)	-8	-2
CC(=O)Nc1ccc(-c2nnc(SCc3nc4ccccc4[nH]3)n2C)cc1	1	6
Cc1cc(C)n(-c2nnc(-n3nc(C)cc3C)nn2)n1	.	11
CCCCN1C(=O)C(CC(=O)N2CCCN(C)CC2)Sc2ncccc21 (centres undefined)	-4	3
O=C(c1cccc(F)c1)N1CCCC2(CC(c3ccccc3)=CO2)C1 (centres undefined)	-4	100*
Cc1ccnc(SCc2cc(=O)c(OC(=O)C(C)(C)Oc3ccc(Cl)cc3)co2)n1	2	99*
CC(=O)N(c1ccc2oc3c(c2c1)CCCC3)S(=O)(=O)c1cccc([N+](=O)[O-])c1	9	9
CCn1c(N2CCC(C(=O)NCCC3=CCCCC3)CC2)cc(=O)n(C)c1=O	5	51*
CCCN(CCC)Cn1c(=O)oc2cc(Cl)ccc21	-1	-4
CCC(=O)N1CCC2(CC1)NC(CC(C)C)C(=O)N2C(C)C (centres undefined)	-10	1
Cc1ccc(-c2coc(-c3ccc(N)cc3)n2)c(C)c1	0	59*
Cc1ccccc1-n1nc2c(c1NC(=O)c1cccc([N+](=O)[O-])c1)CSC2	0	5
CC(=O)Nc1cccc2c(C(=O)N3CCOCC3)ccnc12	2	-1
O=C1S/C(=C\c2ccc(O)cc2)C(=O)N1c1ccc(O)cc1	-4	55*
COc1ccc(N=c2oc3c(C)ncc(CO)c3cc2C(=O)Nc2ccccc2)c(OC)c1	3	8
CCCn1cc(S(=O)(=O)Nc2cccc(C)c2)c2cccnc21	1	-1
Cc1cccc(Nc2nccc(C3CCCN(C(=O)c4ccoc4)C3)n2)c1 (centres undefined)	1	29
CC(C)C1C(=O)N(Cc2cn(CCC3OCCCO3)nn2)CCS(=O)(=O)N1Cc1ccc(-c2cccc(CO)c2)cc1 (centres undefined)	-7	46
Cc1ccc(C2=N/C(=C\C(Br)=C\c3ccccc3)C(=O)O2)cc1[N+](=O)[O-]	2	57*
COc1ccc(NC(=O)c2cc3c(n2C)CCN(Cc2cccc(C)c2)C3)c(OC)c1	-1	63*
CCn1c(N2CCC(C(=O)NCc3cccc(Cl)c3)CC2)cc(=O)n(C)c1=O	-2	59*
SMILES	Pf apPOL inh	mHTT-CaM PPI inh
Cc1ccnc(SCC(=O)N2CCc3ccccc3C2)n1	-43	-5
Cc1cc(C)cc(NC(=O)CSc2cn(CCNC(=O)c3ccc(F)cc3)c3ccccc23)c1	4	78*
N#CC1=C(N)C(C#N)(C#N)C(c2cccc(F)c2)C2CCCC=C12 (centres undefined)	-3	23
COc1ccc(N2CCC(CNS(=O)(=O)c3cccc(Cl)c3)C2)cc1 (centres undefined)	2	84*
c1ccc(-c2nnc(-c3ccco3)c(-c3ccco3)n2)nc1	.	100*
CC(C)CC1C(=O)N(Cc2cn(Cc3ccco3)nn2)CCS(=O)(=O)N1Cc1ccc(-c2cccc(N(C)C)c2)cc1 (centres undefined)	-4	68*
Cc1ccc(Nc2cc(C)c(O)c(C)c2)cc1	-5	84*
Cc1ccc(C(=O)Nc2ccc(N3CCCC3)cc2)cc1Cl	-3	100*
O=C(NCc1cccs1)C(=O)Nc1c2c(nn1-c1cccc(Cl)c1)CSC2	-5	69*
O=C(CN1CCc2ccccc2C1C(=O)N1CCCCC1)Nc1ccc(F)cc1Cl (centres undefined)	3	68*
CC(=O)N(C)c1ccc(N=Cc2cc3c(cc2[N+](=O)[O-])OCO3)cc1	13	31
O=C(OCc1cc(-c2ccc(F)cc2F)on1)c1ccc(=O)oc1	81*	100*
CC1=C(C)CC2C(=O)C3=C(C(=O)C2C1)C1c2ccccc2C3c2ccccc21 (centres undefined)	-2	61*
CCOC(Cn1c(COc2ccccc2)nc2ccccc21)OCC	-10	-14
OC(CNCC1COc2ccccc2O1)COc1ccccc1 (centres undefined)	20	1
COCCN=C1Nc2ccccc2NC12CCCN(S(=O)(=O)c1ccccc1Cl)C2 (centres undefined)	-2	10
COc1ccc(CNC(=O)C2CCN(c3cncnc3N3CCCCC3)CC2)c(OC)c1	-3	16
CCCSC1=C(C#N)C(c2ccc(C)o2)CC(=O)N1 (centres undefined)	-4	5
COc1ccccc1N1CCN(C(=O)C2CCCN(C(=O)c3ccc(F)c(F)c3)C2)CC1 (centres undefined)	-15	40
COc1ccc(C(F)(F)F)cc1NC(=O)C1CCCN(c2ccc(-c3ccco3)nn2)C1 (centres undefined)	-4	77*
O=C(COc1cccc(Cl)c1)Nc1ccc([N+](=O)[O-])cc1Br	2	3
CCC(C(=O)N1CCc2c(c(-c3nnc(-c4ccccc4F)o3)nn2C)C1)c1ccccc1 (centres undefined)	-3	53*
Nc1nc(SCCCCN2C(=O)c3ccccc3C2=O)nc2sc3c(c12)CCC3	9	4
COc1ccc(C(O)=C2C(=O)C(=O)N(c3nnc(C)s3)C2c2ccc(Cl)c(Cl)c2)cc1 (centres undefined)	1	100*
Cc1ccc(C(=O)N2CCn3c(nnc3-c3ccccc3)C2)cn1	-1	15
SMILES	Pf apPOL inh	mHTT-CaM PPI inh
NNc1nc2ccccc2s1	-4	86*
CCOc1ccccc1Oc1coc2cc(OC(=O)C3CCCCC3)ccc2c1=O	-13	0
CCCC(=O)N1CCCC(COc2cccc(C(=O)N3CCCCC3)c2)C1 (centres undefined)	-3	10
Cc1ccc(C(=O)N2CCc3c(c(-c4nc(-c5cccc(F)c5)no4)nn3C)C2)cc1F	-1	-14
CC1CC(C)CN(S(=O)(=O)N2CCCC(C(=O)NCCN3CCCCC3C)C2)C1 (centres undefined)	-8	3
Cc1ccc(CNC(=O)C2(C)Oc3cccnc3N(C(C)C)C2=O)o1 (centres undefined)	-5	14
Cc1ccnc(Nc2nc(-c3sc(C)nc3C)cs2)c1	1	30
CCc1nccn1Cc1nc(-c2ccccc2F)no1	-3	-4
CC(C)n1cc2cc(C(=O)N3CCN(C4CCCC4)CC3)sc2c1	-3	24
O=[N+]([O-])c1ccc(Cc2ncccc2O)cc1	-3	-5
O=[N+]([O-])c1ccc(N=Cc2cc3c(cc2[N+](=O)[O-])OCO3)c(Br)c1	-7	4
CCN1CCN(c2ncc3c(n2)CCN(Cc2cccc(F)c2F)C3)CC1	5	32
CC(C)(C)c1ccc(C2=N/C(=C\c3cccc(F)c3)C(=O)O2)cc1	-1	-2
CC1=NN(c2ccc(C)c(C)c2)C(=O)/C1=C/c1ccc([N+](=O)[O-])cc1	3	53*
Cc1ccc(NC(=O)Cc2nc(-c3ccccc3)n[nH]2)c(C)c1	-1	1
CCCCNC(=O)c1cnn2c(C)c(Cc3ccc(Cl)cc3)c(C)nc12	-6	11
COc1cc(SC)ccc1C(=O)Nc1ccc2c(c1)oc1ccccc12	-10	-4
CCOCCCNC(=O)N1CC(CC)Oc2ccc(C)cc21 (centres undefined)	-6	-1
CCCCCCNC(=O)N1C/C=C\C(c2ccc(OC)cc2)N(Cc2ccc(F)cc2)C(=O)C1 (centres undefined)	-4	48
N#CC1=C(N)NC(SCC(=O)Nc2ccc(Br)cc2)=C(C#N)C12CCCCC2	-8	83*
COc1ccc(-n2nc3c(c2NC(=O)C2CCCC2)CS(=O)(=O)C3)cc1	4	4
O=C(CN1N=NC2C(=O)N(c3ccc(Br)cc3)C(=O)C21)Nc1ccc(F)cc1F (centres undefined)	-1	8
CCOc1ccc(C(O)=Cc2nc3cc(S(=O)(=O)CC)ccc3oc2=O)cc1	8	25

Assay outcomes: PubChem BioAssay, University of Kansas High Throughput Screening Laboratory
